This is a sample that favours compounds with a hit; in the whole collection about 4% have one here.
D1 antag – antagonists of human D1 dopamine receptor | activity change, negative = inhibition, % at 10 µM | AID 504652 | P21728 | HEK293 TREx D1 cells, calcium flux, dopamine EC80; stronger effect = lower value | 360,000 compounds, 3.2% hits; in the data active = activity change below about -30%; note: % is set by controls: 0 for no effect and ±100 for the full control effect
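Compound effects on dopamine-evoked calcium signalling were measured in tetracycline-induced HEK293 Trex D1 cells. Dopamine at EC80 followed a 180 s compound pre-read, and fluorescence was tracked kinetically for 180 s more.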
D1 agonist – agonists of human D1 dopamine receptor; HEK293 T-REx D1 cells, calcium flux, agonist mode; activation, % at 2 µM; 360,000 compounds, 1% hits; P21728; note: 0% is about no effect
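Tetracycline-induced HEK293 TREx D1 cells, force-coupled to calcium signalling, were dye-loaded with a no-wash calcium kit. Compound was pin-added after a 10 s baseline. Fluorescence was read kinetically at 1 cycle/s for 180 s, with calcium rises flagged as agonism.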
Glioma ERSR ind – induces the endoplasmic reticulum stress response in human glioma cells | U87-MG GRP78 promoter luciferase reporter, 16 h | Potency, µM, for the others: at the top dose activation, hits mostly activators | 420,000 compounds, 0.02% hits | AID 602332; active = well fitted activation curve with a large enough effect; note: potency is the fitted concentration of half-maximal effect; series mostly up to about 76 µM; % of control where 0% means no effect; nearly all actives have a fitted effect of over 35% in size
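Stably transfected U87-MG glioma cells carrying a GRP78-based luciferase sensor; 16 h compound incubation. Luminescence end-point read 10 min after Bright-Glo addition at room temperature.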
D1 potentiator – human D1 dopamine receptor positive modulation; AID 504651; 360,000 compounds, 0.036% hits; potentiation, % at 10 µM; P21728; HEK293 TREx D1 cells, calcium flux, dopamine EC20 potentiation; in the data active = potentiation above about 30%; note: 0% is about no effect
TRHR ag – agonists of human TRH receptor; P34981; TRHR cells, calcium flux fluo-8, FDSS agonist mode; activation, % at 2 µM; 360,000 compounds, 0.18% hits; AID 493084; note: 0% is about no effect
Target sequence (P34981 whole entry, looked up): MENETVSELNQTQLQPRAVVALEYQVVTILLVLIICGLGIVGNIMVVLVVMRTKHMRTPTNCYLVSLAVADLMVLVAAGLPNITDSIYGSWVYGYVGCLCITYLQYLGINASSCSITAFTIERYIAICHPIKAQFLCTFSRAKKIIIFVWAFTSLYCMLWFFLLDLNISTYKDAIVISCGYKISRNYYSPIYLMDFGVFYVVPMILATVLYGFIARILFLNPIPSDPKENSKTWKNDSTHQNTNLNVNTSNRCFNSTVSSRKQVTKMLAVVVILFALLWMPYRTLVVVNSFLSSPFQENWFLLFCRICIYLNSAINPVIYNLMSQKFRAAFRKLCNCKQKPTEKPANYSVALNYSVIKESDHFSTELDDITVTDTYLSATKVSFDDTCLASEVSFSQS
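Steps: seed TRHR cells overnight; add fluo-8 no-wash Ca dye, RT 30 min–1.5 h; record 10 s baseline; pin-transfer compounds; monitor fluorescence 1 cycle/s for the agonist window. Calcium increases flag candidate agonists.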
TRHR enhancer – allosteric enhancers of human TRH receptor; TRHR cells, fluo-8 calcium fluorescence, EC20 TRH enhancement; enhancement, % at 2 µM; 360,000 compounds, 0.66% hits; AID 493056; in the data active = enhancement above about 30%; note: 0% is about no effect
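TRHR-expressing cells loaded with fluo-8 calcium dye were read kinetically (ex 480/em 530) during compound addition, then stimulated with an EC20 of TRH (10 nM final). Enhancement of the Gq-mediated intracellular calcium response was scored.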
Starred values were filed as active, the others as inactive; nt = no result given; ! = not confirmed by another sample. Cut-off read from the data, not from the text of the source, unless noted: active = activation above about 30%; inactive = the rest.

SMILES | D1 antag | D1 agonist | Glioma ERSR ind | D1 potentiator | TRHR ag | TRHR enhancer
O=C(NCc1ccncc1)c1nc(-c2cccs2)no1 | -12 | 8 | 0% | 2 | 0 | -2
CCOC(=O)c1c(NC(=O)c2ccco2)sc2c1CCCCC2 | 5 | 3 | 1% | -1 | 1 | 1
CCOC(=O)Cc1csc(NC(=O)c2cccs2)n1 | -17 | 11 | 5% | -4 | 0 | -1
NC(=O)c1ccsc1NC(=O)COC(=O)Cc1c[nH]c2ccccc12 | -34* | 14 | -4% | -10 | 0 | 3
CC(=O)OC[C@H]1O[C@@H](O/N=C2/[C@H]3O[C@@H]3[C@@H](O)[C@H]3[C@H]2CCn2c(=O)n(-c4ccccc4)c(=O)n23)[C@H](OC(C)=O)[C@@H](OC(C)=O)[C@@H]1OC(C)=O | nt | nt | -4% | nt | nt | nt
O=C(CSc1nnc(-c2ccc(S(=O)(=O)N3CCCC3)cc2)o1)NCC1CCCO1 (stereo unspecified) | -9 | 2 | 0% | -5 | 1 | 1
COC(=O)/C=C/c1ccc2c(c1)S(=O)(=O)N(C1CCCC1)[C@H]2CC(=O)OC | nt | nt | 2% | nt | nt | nt
O=C(COC(=O)c1cccc([N+](=O)[O-])c1)Nc1ccc(Cl)cn1 | 5 | 3 | -2% | -14 | 1 | -5
CC(C)OC(=O)NCCOC(=O)Nc1ccc(Cl)c(Cl)c1 | -40* | 9 | 3% | -3 | 3 | -14
CCn1c(CSc2nc(C)cc(C)n2)nnc1SCC(=O)Nc1nc(-c2ccccc2)cs1 | 4 | 37* | -1% | 0 | 3 | -2
COc1ccc(/C=C\C(=O)Nc2ccccc2C(=O)O)cc1OC | nt | nt | -12% | nt | nt | nt
CC(=O)N1N=C(c2ccc(Cl)cc2)OC1(C)C | 16 | 0 | -1% | 4 | 0 | 34*
COc1cc(CNn2c(C)n[nH]c2=S)cc(Cl)c1OCc1ccc(F)cc1 | -1 | 37* | -4% | -2 | -1 | 6
COc1ccc(N(CC(=O)N2CCN(c3ccccc3F)CC2)S(=O)(=O)c2ccc(C)cc2)cc1 | 6 | 5 | 1% | 1 | 0 | 0
Cn1cc(C(=O)NCN2CCCCC2)c2ccccc21 | -40* | 2 | -11% | -4 | 0 | -1
Cc1cc(Cn2nnc3ccccc32)c(O)c(C(C)(C)C)c1 | -28 | 8 | -3% | -9 | 0 | 2
O=S(=O)(NC1CCc2ccccc21)c1ccc(S(=O)(=O)N2CCCC2)cc1 (stereo unspecified) | -26 | 0 | -5% | -4 | 0 | -10
Cc1sc2nc(SCC(=O)N3CCCC3)[nH]c(=O)c2c1C | -34* | -2 | 0% | 18 | 0 | 0
O=[N+]([O-])c1ccc(O)c(C2=NNC(c3ccccc3F)C2)c1 (stereo unspecified) | -33* | 14 | 2% | 0 | 1 | -3
Cc1occc1C(=O)NNS(=O)(=O)c1ccc(Cl)cc1 | 10 | 5 | -1% | 7 | -1 | 37*
CCc1ccc2occ(CC(=O)N(Cc3ccc(N(C)C)cc3)C3CCS(=O)(=O)C3)c2c1 (stereo unspecified) | 5 | -2 | -2% | 6 | -1 | 9
O=C(COC(=O)c1cc(Cl)ccc1O)c1ccc2c(c1)OCO2 | -16 | 3 | 3% | -4 | 0 | 38*
CCN1C(=NCC(C)C)N[C@@H](c2cccc(F)c2)C(C(=O)OC)=C1C | -33*! | 6 | -6% | -2 | 1 | -12
O=C(C[n+]1cccc2cc(Cl)ccc21)c1ccc2c(c1)CCCC2 | nt | nt | -3% | nt | nt | nt
CN(CCCNC(=O)C1CCC(=O)N1Cc1ccccc1Cl)c1ccccc1 (stereo unspecified) | -10 | 1 | -4% | 1 | 0 | -13
COc1cc2[nH]c(C(=O)NCc3ccccc3)cc2c(OC)c1OC | -36* | 1 | 0% | -9 | -1 | 6
O=C(COC(=O)Cn1cnc2ccccc21)Nc1ccc2c(c1)C(=O)c1ccccc1C2=O | -27 | 2 | 4% | -9 | 0 | -5
O=C(c1ccc2c(c1)OCO2)N(Cc1cc2ccc(F)cc2nc1N1CCC(O)CC1)CC1CCCO1 (stereo unspecified) | nt | nt | -4% | nt | nt | nt
COc1cccc(NS(=O)(=O)c2ccc3c(c2)NC(=O)C(C)S3)c1 (stereo unspecified) | 0 | 13 | -2% | 7 | 0 | -5

Assay outcomes as filed in PubChem BioAssay.
